Experiment [1] can be described thus: qHTS assay to identify small molecule antagonists of the estrogen related receptor (ERR) signaling pathway from Tox21 library - cell viability counter screen (AID 1224834). Further: nearly all actives have a fitted effect of over 30% in size. Further: potency means the concentration at half of the fitted maximal effect. In outline: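 In this quantitative HTS format, ERR cells receive compounds in DMSO and are incubated for 17.5 h at 37 C. Live-cell protease activity is then detected with CellTiter-Fluor.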
Background: Quantitative high-throughput screening tests each substance at several concentrations.

The target of experiment [2] is Luciferin 4-monooxygenase (Photinus pyralis) (UniProt P08659). The experiment is described as follows: qHTS assay to identify small molecule inhibitors of firefly luciferase (AID 1224835). Further: nearly all actives have a fitted effect of over 25% in size. In short, it runs like this: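 Biochemical qHTS: compounds run as interplate titrations against purified firefly enzyme, with D-luciferin and ATP each at its KM concentration. Light output recorded by CCD imaging.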

A short description of experiment [3]: qHTS assay to identify small molecule agonists of the constitutive androstane receptor (CAR) signaling pathway - cell viability counter screen (AID 1224836). Further: nearly all actives have a fitted effect of over 45% in size. In short, it runs like this:
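Cells were seeded and incubated 4 hrs. Compounds were added across 15 concentrations together with PK11195 at 0.75 uM final. Plates were incubated 23 hrs at 37 C. CellTiter-Fluor was added and fluorescence measured.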

A short description of experiment [4]: qHTS assay to identify small molecule antagonists of the constitutive androstane receptor (CAR) signaling pathway - cell viability counter screen (AID 1224837). Further: nearly all actives have a fitted effect of over 45% in size. In outline: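 In quantitative HTS format, compounds at 15 concentrations were applied to HepG2 cells double-transfected with hCAR and CYP2B6-2.2kb under 50 nM CITCO stimulation; live-cell protease activity was read after 23 hr via CellTiter-Fluor.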

Experiment [5] concerns the target Nuclear receptor subfamily 1 group I member 3 (Homo sapiens) (UniProt Q14994). Briefly: qHTS assay to identify small molecule agonists of the constitutive androstane receptor (CAR) signaling pathway (AID 1224839). Further: nearly all actives have a fitted effect of over 15% in size. Further: potency means the concentration at half of the fitted maximal effect.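 On activation: HepG2 cells stably carrying human CAR and a CYP2B6 luciferase reporter.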 In short, it runs like this: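 Cells were plated and incubated 4 hrs, then dosed with compounds at 15 concentrations. PK11195 was added to 0.75 uM final. After 24 hrs at 37 C, luciferase luminescence was measured.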

Experiment [6] can be described thus: qHTS assay to identify small molecule antagonists of the estrogen related receptor signaling pathway with the pleiotropic PPARgamma coactivator (PGC) from Tox21 10K library - cell viability counter screen (AID 1224840; active means well fitted cell-killing curve with a large enough effect in the repeat runs, not every such curve was filed as active; further: nearly all actives have a fitted effect of over 40% in size). In outline:
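Viability counter screen, PGC/ERR cells: 17.5 h compound exposure at 37 C, CellTiter-Fluor fluorescence endpoint.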

Experiment [7] is described as follows: qHTS assay to identify small molecule antagonists of the estrogen related receptor signaling pathway with the pleiotropic PPARgamma coactivator (PGC) from Tox21 10K library (AID 1224841; call rule not given here; further: actives are mostly falling curves and most rising ones were filed inactive; nearly all actives have a fitted effect of over 50% in size). In short, it runs like this:
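In the PGC/ERR line, DMSO solutions of test chemicals are pin-delivered to 2,000 cells/well six hours after dispensing. Following eighteen hours' incubation, One-Glo reagent is added and luminescence recorded.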

Experiment [8] is described as follows: qHTS assay to identify small molecule agonists of the estrogen related receptor signaling pathway with the pleiotropic PPARgamma coactivator (PGC) from Tox21 10K library (AID 1224842). Further: nearly all actives have a fitted effect of over 15% in size. In outline:
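PGC/ERR reporter cell line, 2,000 cells per well, incubated 6 h at 37 C before 23 nL compound in DMSO was added. After 18 h at 37 C, One-Glo luminescence read following 30 min at room temperature.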

The target in experiment [9] is Thyrotropin receptor (Homo sapiens) (UniProt P16473). Briefly: qHTS assay to identify small molecule agonists of the thyroid stimulating hormone receptor (TSHR) signaling pathway (AID 1224843; calls by dose curve; further: nearly all actives have a fitted effect of over 45% in size; further: potency means the concentration at half of the fitted maximal effect). In short, it runs like this: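 Agonist-mode screen: TSHR HEK293 cells received test chemicals for half an hour at room temperature, then HTRF cAMP detection reagents for one hour prior to fluorescence measurement. Each chemical ran as a 15-concentration series, triplicated.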

Experiment [10] can be described thus: qHTS assay to identify small molecule agonists of the hypoxia (HIF-1) signaling pathway (AID 1224846; active means well fitted activation curve with a large enough effect in the signal ratio in the repeat runs, not every such curve was filed as active; the % refers to the signal ratio). In outline: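 In ME-180 cells bearing an HRE-bla construct, 17 h treatment with DMSO-dissolved compounds at 37C was followed by CCF4-AM loading to quantify reporter induction.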
Experiment [11] in a line: qHTS assay to identify small molecule agonists of H2AX - cell viability counter screen (AID 1224847; calls by dose curve; further: top concentration of the series differs between compounds; nearly all actives have a fitted effect of over 30% in size). In short, it runs like this:
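Cytotoxicity counter screen in wild-type CHO-K1 cells: a 3 hr compound treatment at 37C across 15 concentrations, followed by CellTiter-Glo luminescence to gauge viable cells.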

Experiment [12] in a line: qHTS assay to identify small molecule antagonists of the estrogen related receptor (ERR) signaling pathway from Tox21 library (AID 1224848). Further: nearly all actives have a fitted effect of over 50% in size. Further: potency means the concentration at half of the fitted maximal effect. In outline:
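Quantitative high-throughput format: ERR reporter cells (2,000/well) pre-incubated 6 h, treated 18 h at 37 C with compounds in DMSO alongside positive and negative controls, then read by ONE-Glo luminescence.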

A short description of experiment [13]: qHTS assay to identify small molecule agonists of the estrogen related receptor (ERR) signaling pathway from Tox21 library (AID 1224849; calls by dose curve; further: nearly all actives have a fitted effect of over 15% in size). Particulars: ERR reporter cell line, ONE-Glo luciferase, 18 h; at 92.4 µM (top of the series) unless noted. In outline: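 Reporter cells (ERR, NTP source) treated with Tox21 10K compounds 18 h, 37 C. Readout: ONE-Glo luminescence, 30 min RT.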

Experiment [14] in a line: qHTS RealTime-Glo MT Cell Viability Assay in HepG2 cells - 24 hour (AID 1224867). Further: nearly all actives have a fitted effect of over 50% in size. In outline:
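Cell number in HepG2 cultures estimated from NanoLuc luminescence generated by metabolic reduction of a prosubstrate by living cells. The homogeneous, nonlytic format allowed repeated reads at 0, 8, 16, 24, 32 and 40 h of compound exposure.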

Experiment [15] in a line: qHTS RealTime-Glo MT Cell Viability Assay in HEK293 cells - 32 hour (AID 1224868). Further: nearly all actives have a fitted effect of over 50% in size. Further: potency means the concentration at half of the fitted maximal effect. On activity change, negative = cytotoxic: top concentration of the series differs between compounds. In short, it runs like this: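 Homogeneous bioluminescent viability format in HEK293 cells (600 cells/well). Following 5 h at 37 C/5% CO2, 23 nL compound was pintooled; the signal was measured repeatedly during 40 h incubation.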
Experiment [16] can be described thus: A CellTox Green Cytotoxicity Assay to monitor cytotoxicity in HEK293 cells - 0 hour (AID 1224869). Further: nearly all actives have a fitted effect of over 50% in size. In short, it runs like this:
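Homogeneous no-lysis format: HEK293 cell suspension mixed with CellTox Green reagent, seeded, incubated 5 h at 37 C/5% CO2, then dosed by pintool with compound in DMSO.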

A short description of experiment [17]: qHTS assay to identify small molecule agonists of the hypoxia (HIF-1) signaling pathway - cell viability counter screen (AID 1224844; calls by dose curve; further: nearly all actives have a fitted effect of over 50% in size). In outline:
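Same wells as the HIF-1 reporter screen; ME-180 cells carrying HRE-bla, 17 hr treatment at 37C; CellTiter-Glo luminescence read after 30 min at room temperature.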

Experiment [18] is described as follows: qHTS assay to identify small molecule agonists of H2AX (AID 1224845; active means well fitted activation curve with a large enough effect in the signal ratio in the repeat runs, not every such curve was filed as active; the % refers to the signal ratio). In outline:
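Wild-type CHO-K1 cells, plated overnight, exposed 3hr at 37C to 15 concentrations (0.76% DMSO final). Lysed, then HTRF anti-pH2AX (S139) cryptate and anti-H2AX-d2 antibodies, 24 hr room temperature; 665/620 nm emission read.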

For experiment [19], the target named is Nuclear receptor subfamily 1 group I member 3 (Homo sapiens) (UniProt Q14994). The experiment is described as follows: qHTS assay to identify small molecule antagonists of the constitutive androstane receptor (CAR) signaling pathway (AID 1224838). Further: nearly all actives have a fitted effect of over 40% in size. In outline:
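CITCO-stimulated (50 nM final) HepG2 cells stably transfected with hCAR and CYP2B6-2.2kb luciferase were exposed to compounds at 15 concentrations for 24 h at 37 C/5% CO2. A luciferase reagent was added and luminescence recorded after 30 min.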

A number with no mark means an inactive call. Records with an inconclusive call do not appear. Active and inactive are the calls of the source. Unless noted, the call rests on the fitted dose curve; in most records, active means well fitted curve in the direction sought with a large enough effect in the repeat runs; inconclusive means weak or mixed curves; inactive means no such curve, though single readings can be large; an effect the other way counts as inactive or inconclusive.
On the % scale 0 is the no-effect control and ±100 the full control effect.

Luciferin 4-monooxygenase (Photinus pyralis), sequence (P08659 whole entry, looked up): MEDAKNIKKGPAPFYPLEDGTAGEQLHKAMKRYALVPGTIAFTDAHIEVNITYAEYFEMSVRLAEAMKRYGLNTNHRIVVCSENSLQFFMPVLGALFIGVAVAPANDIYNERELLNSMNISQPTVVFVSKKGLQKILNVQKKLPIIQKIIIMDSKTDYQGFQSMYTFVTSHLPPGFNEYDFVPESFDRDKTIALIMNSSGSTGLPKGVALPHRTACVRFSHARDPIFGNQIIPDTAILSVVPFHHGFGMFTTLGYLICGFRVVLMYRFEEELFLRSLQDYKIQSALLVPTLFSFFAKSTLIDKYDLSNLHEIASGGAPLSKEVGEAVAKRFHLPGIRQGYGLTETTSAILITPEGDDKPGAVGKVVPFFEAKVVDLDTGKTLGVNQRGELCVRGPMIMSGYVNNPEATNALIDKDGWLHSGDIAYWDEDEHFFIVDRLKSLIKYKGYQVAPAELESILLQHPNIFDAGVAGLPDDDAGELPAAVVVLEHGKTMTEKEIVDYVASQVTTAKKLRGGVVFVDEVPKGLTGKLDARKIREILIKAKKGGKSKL
Nuclear receptor subfamily 1 group I member 3 (Homo sapiens), sequence (Q14994 whole entry, looked up): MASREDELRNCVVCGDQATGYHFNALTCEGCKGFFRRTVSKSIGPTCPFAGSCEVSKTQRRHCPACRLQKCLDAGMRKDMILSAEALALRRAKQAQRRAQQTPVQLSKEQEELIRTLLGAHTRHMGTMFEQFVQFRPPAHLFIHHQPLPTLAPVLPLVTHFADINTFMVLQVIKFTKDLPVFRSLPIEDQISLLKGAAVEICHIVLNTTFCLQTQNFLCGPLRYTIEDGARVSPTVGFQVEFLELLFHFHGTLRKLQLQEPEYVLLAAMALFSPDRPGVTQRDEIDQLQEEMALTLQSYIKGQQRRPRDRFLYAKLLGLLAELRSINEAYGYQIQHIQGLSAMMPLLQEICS
Thyrotropin receptor (Homo sapiens), sequence (P16473 whole entry, looked up): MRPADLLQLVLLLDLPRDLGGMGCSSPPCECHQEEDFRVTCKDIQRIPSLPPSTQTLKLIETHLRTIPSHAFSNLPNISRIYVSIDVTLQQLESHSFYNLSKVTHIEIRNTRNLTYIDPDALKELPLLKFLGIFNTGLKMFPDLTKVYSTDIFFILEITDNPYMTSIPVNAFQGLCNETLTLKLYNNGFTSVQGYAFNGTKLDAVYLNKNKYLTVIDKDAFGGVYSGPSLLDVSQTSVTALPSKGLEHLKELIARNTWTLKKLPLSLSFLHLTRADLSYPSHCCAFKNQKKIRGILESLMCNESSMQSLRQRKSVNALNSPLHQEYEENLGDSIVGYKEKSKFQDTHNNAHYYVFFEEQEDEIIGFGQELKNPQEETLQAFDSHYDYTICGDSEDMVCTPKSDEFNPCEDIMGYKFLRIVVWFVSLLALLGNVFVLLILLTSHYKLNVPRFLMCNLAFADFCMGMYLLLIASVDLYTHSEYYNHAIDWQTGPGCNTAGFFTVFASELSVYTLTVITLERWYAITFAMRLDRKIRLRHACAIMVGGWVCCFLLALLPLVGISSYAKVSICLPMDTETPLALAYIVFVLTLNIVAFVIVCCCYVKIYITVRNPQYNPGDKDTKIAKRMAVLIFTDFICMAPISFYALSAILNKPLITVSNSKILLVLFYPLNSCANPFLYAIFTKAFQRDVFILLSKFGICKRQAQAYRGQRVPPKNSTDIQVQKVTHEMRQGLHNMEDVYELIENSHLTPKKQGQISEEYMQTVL

Regarding `CC(C)(OO)c1ccccc1`, the Potency result in experiment [1], in experiment [2], in experiment [3], in experiment [4], in experiment [5] and in experiment [6] was “inactive” in each case. In addition, the Potency result in [7], in [8], in experiment [11], in [12], in [14] and in [15] was “inactive” in each case. Also, the Potency result in experiment [16] was “inactive”. In [9], the Potency was 34.4 µM (active). For the same compound, the result in experiment [10] was inactive. The activity change, positive = activation in [13] is 4.39%.

As for `O=Cc1ccc(Cl)cc1Cl`, the Potency result in [1], in experiment [2], in experiment [3], in [4], in experiment [6] and in [7] was “inactive” each time. The Potency entry in experiment [8], in [17], in [18], in [11], in [12] and in experiment [14] was “inactive” in each case. The Potency result in [15] and in experiment [16] was “inactive” each time. For the same compound, the result in [10] was inactive. For the same compound, the activity change, positive = activation in [13] was -10.7%.

Turning to `CO[C@@H]1[C@H](OC(=O)NC(=O)CCl)CC[C@]2(CO2)[C@H]1[C@@]1(C)O[C@@H]1CC=C(C)C`, the values for the viability change, negative = cytotoxic in experiment [1], in experiment [3] and in experiment [6] were -3.88% [at 19 µM], -5.35% [at 19 µM] and -8.92% [at 19 µM], respectively. Moreover, the activity change, negative = inhibition in experiment [2] was 2.04% [at 23.6 µM]. In addition, the activity change, negative = cytotoxicity is -18.3% [at 19 µM] in experiment [4], 2.72% [at 31.6 µM] in [11] and 0.578% [at 15.8 µM] in [14]. Besides, the activation is -1.38% [at 19 µM] in experiment [5], -7.49% [at 19 µM] in experiment [8], -6.28% [at 19 µM] in experiment [9] and -0.119% [at 15.8 µM] in [10]. Besides, the activation (H2AX phosphorylation) in [18] was 1.5% [at 31.6 µM]. The activity, negative = inhibition in [12] was -8.28% [at 19 µM]. The activity change, positive = activation in [13] is -4.67% [at 19 µM]. Moreover, the activity change, negative = cytotoxic in [15] was 8.14% [at 15.8 µM]. Moreover, the cytotoxicity in experiment [16] is -3.97% [at 15.8 µM].

`CN(N=O)c1ccc([N+](=O)[O-])cc1`: the Potency result in experiment [1], in [2], in experiment [3], in experiment [4], in [19] and in [6] was “inactive” each time. Further, the Potency result in experiment [18], in [11], in experiment [14], in experiment [15] and in [16] was “inactive” in each case. In addition, the outcome in experiment [10] was inactive.

Take `BrCC(Br)C1CCC(Br)C(Br)C1` (centres undefined): the Potency result in experiment [1], in experiment [2], in experiment [3], in experiment [4], in [19] and in experiment [6] was “inactive” each time. In addition, the Potency entry in experiment [17], in [18], in experiment [14] and in experiment [16] was “inactive” each time. The Potency in experiment [9] is 48.3 µM (active). The compound was called inactive in experiment [10].

For `CCOP(=S)(OCC)SCn1nnc2ccccc2c1=O`, the Potency is 43.3 µM (active) in experiment [1], 24.3 µM (active) in [5], 27.3 µM (active) in [12] and 21.9 µM (active) in [15]. Besides, the Potency entry in experiment [2], in experiment [3], in [4], in [8], in experiment [9] and in experiment [17] was “inactive” throughout. Besides, the Potency entry in [14] and in experiment [16] was “inactive” in each case. For the same compound, the outcome in experiment [10] was inactive. In addition, in experiment [13], the activity change, positive = activation was -48.2%.

Regarding `CN1C(=O)C(O)N=C(c2ccccc2)c2cc(Cl)ccc21` (centres undefined), the Potency entry in experiment [1], in experiment [2], in experiment [3], in experiment [4], in [6] and in experiment [7] was “inactive” throughout. The Potency entry in experiment [8], in experiment [18], in experiment [11], in experiment [12], in experiment [14] and in experiment [16] was “inactive” each time. Also, the activity change, positive = activation in experiment [13] was -0.379%.

The values are drawn from PubChem BioAssay (Tox21).
